# The campaign covered roughly 16,000 compounds. About 4,000 (25%) were called active. Inconclusive results (about 26%) are left out. Only a sample is shown. Values without a mark were called inactive. Calls follow the shape of the dose curve; as a rule, active = well fitted curve in the direction sought with a large enough effect; inconclusive = small, poorly fitted or top-dose-only effect, or effect the other way; inactive = no such curve, though single readings can be large or run the other way.
# Biological target: Cytochrome P450 2C9 (Homo sapiens) (UniProt P11712)
# Assay: Cytochrome panel assay with activity outcomes
# Settings: recombinant CYP, pro-luciferin dealkylation, luminescence, p450-cyp2c9; series mostly up to 57.1 µM; activity, negative = inhibition: at the top concentration
# % is scaled to controls: 0 for no effect and ±100 for the full control effect.
# Chain of Cytochrome P450 2C9 (Homo sapiens) (P11712 whole entry, looked up): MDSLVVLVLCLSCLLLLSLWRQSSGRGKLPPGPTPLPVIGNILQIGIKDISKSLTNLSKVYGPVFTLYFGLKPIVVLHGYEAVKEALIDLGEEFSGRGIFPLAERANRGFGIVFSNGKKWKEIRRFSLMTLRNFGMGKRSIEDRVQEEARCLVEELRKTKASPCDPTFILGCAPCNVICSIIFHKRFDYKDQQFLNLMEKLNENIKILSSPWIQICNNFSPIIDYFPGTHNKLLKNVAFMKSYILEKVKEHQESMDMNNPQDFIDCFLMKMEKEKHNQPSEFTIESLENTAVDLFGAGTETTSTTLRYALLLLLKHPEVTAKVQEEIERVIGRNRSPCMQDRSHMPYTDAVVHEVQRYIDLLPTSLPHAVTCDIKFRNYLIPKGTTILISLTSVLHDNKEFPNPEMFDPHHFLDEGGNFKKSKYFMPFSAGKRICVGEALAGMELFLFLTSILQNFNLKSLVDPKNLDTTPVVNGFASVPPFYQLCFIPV
SMILES,"activity, negative = inhibition",AC50
c1ccc(-c2nc(N3CCCCCC3)nc(-n3ccnc3)n2)cc1,–,5.01 µM (active)
O=c1c2ccc([N+](=O)[O-])c3cccc(c32)c2nc3ccccc3n12,-7.5%,–
Cc1ccc(C)c(-n2c(CNC(=O)c3ccco3)nnc2SCC(=O)N2CCc3ccccc32)c1,-21.7%,–
CCCCCCCCCn1cc(C(C)=O)c(=O)[nH]c1=O,3.97%,–
Cn1c(=O)c2[nH]c(CCCCC(=O)O)nc2n(C)c1=O,-3.07% [at 11.4 µM],–
C=CCNC(=O)CC(=O)N/N=C/c1cccc(Br)c1,-4.91%,–
CN(C)C(=O)c1ccc(-c2cncnc2Nc2ccccc2)cc1,-3.51% [at 2.29 µM],–
CCCNC(=O)Nc1ccc2c(c1)nc(C)n2C,5.83%,–
CC(C)CC(c1nnnn1C(C)C)N1CCN(c2ccccc2)CC1 (configuration not stated),–,2 µM (active)
COc1ccccc1CNc1nc(-c2ccccc2CN(C)C)nc2ccccc12,5.51% [at 2.29 µM],–
CS(=O)(=O)Nc1cccc(-c2ccc3ncnc(N4CCOCC4)c3c2)c1,-1.72% [at 2.29 µM],–
COc1cc2c(cc1OC)C(C(=O)N1CCOCC1)C(c1cccs1)N(C)C2=O (configuration not stated),13.6%,–
C/C(=N\NC(=O)c1ccc(Br)cc1)c1ccccc1,9.36%,–
Cc1c(-c2ccccc2)oc2c(C(=O)OCCN3CCCCC3)cccc2c1=O,-17.4% [at 25.6 µM],–
O=[N+]([O-])c1ccc(C2CCCC/C2=N\OCc2cccc(F)c2)c([N+](=O)[O-])c1 (configuration not stated),–,7.94 µM (active)
O=C(COC(=O)c1cccc(S(=O)(=O)N2CCOCC2)c1)Nc1nc(-c2ccccc2Cl)cs1,–,4.47 µM (active)
CCN1CCc2c(sc(N)c2C(N)=O)C1,-3.22%,–
CCN(CC)CCNC(=O)C(C)c1nn(C)c(=O)c2ccccc12 (configuration not stated),-0.184%,–
CCOC(=O)CCN1C(=O)[C@H]2[C@H]3[C@H](O)[C@H](O)C/C(=N/OC[C@@H](O)COCc4ccco4)[C@H]3CC[C@@H]2C1=O,10.4% [at 11.4 µM],–
Cc1ccc(N(C(C)C(=O)Nc2cc(Cl)ccc2Oc2ccccc2)S(C)(=O)=O)cc1 (configuration not stated),–,6.31 µM (active)
COC(=O)[C@@]1(Cc2ccc(F)cc2)[C@H]2c3cc(C(=O)N(C)C)n(Cc4ccc(C(F)(F)F)nc4)c3C[C@H]2CN1C(=O)c1ccccc1,–,25.1 µM (active)
O=C(COc1ccc2ccccc2c1)Nc1ccc(Cc2ccncc2)cc1,–,0.316 µM (active)
Cc1ccc(NC(=O)C2CCN(S(C)(=O)=O)CC2)cc1,8.67%,–
COc1ccc(-c2ccc(/C=C3\C(=O)N(c4ccccc4)N=C3c3ccccc3)o2)c([N+](=O)[O-])c1,–,2.51 µM (active)
Cc1cnc(CNc2nc(-c3ccccc3C)nc3ccccc23)cn1,18.8% [at 2.29 µM],–
Cc1nn(C)cc1C(C(=O)NC1CCCCC1)N(C(=O)Cc1cccs1)c1ccc(C(C)C)cc1 (configuration not stated),–,25.1 µM (active)
CN(C)C(=O)c1ccc(-c2cncnc2NCc2cccs2)cc1,-0.243% [at 2.29 µM],–
